# Whole data set: some 9,900 sequences, median “r (bound/input frequency ratio)” near 0.7, cut for the highest 2% near 6.5. Many of the other results were omitted from the sample, so the highest values are more common in it than they were.
# B1: ENSMUSG00000042529.155|Kcnj12|40:44 (ssRNA)
# RNA: GGGAGUUCUACAGUCCGACGAUCGCUUCGAUAUCCGCAUGCUAAGAGUGGGUGCUUCUUAGAAAAGGACACUCAGGAAAUUACAUACGGGUCUGGGUCCCACAUCCCCAGGAAGUGGGUCAGCCCCACGUCCCCCGCUGGACUCACAGCUUGAGUUGUGCCUUAGAGACUCUGGUUGUCUGGCUUCCGUCAUUUCUGGUUUUCUCAGACUUGUUUAAUCUUUCCCUACUGCCCUAAGUCCACUCAUGAAGCUCCCCAGGCCCUUCUGAGAUUGCAGAGGCUGCUUGCUCAUAGCCAUGACCCUCUCUUGCGGUCGCACUAGUGUGGAAUUCUCGGGUGUCAAGG
# B2: ENSMUSG00000031028.502|Tub (ssRNA)
# RNA: GGGAGUUCUACAGUCCGACGAUCGCUUCGAUAUCCGCAUGCUACAAGUAAGGUGUGUGCCUCUGGGAAGACAGGAGUCGGAAGCCAAGGUGUGUGGCAACAGUCUGGAAGAGAGCUUUUGGUAAUCAUACCGUCUUCAGUGACAAGGCAACAAUGCUGUAAAGUGGGUUUGUUUGGUUUUGUUUUUUCUUUCUCUUUUAUGGAAAUGGCAGGUCUAUUUGCCUCAAACGUUAUGUAGAAGUAGUUCUAAGUUUAACAAGCAAUAGAGAUGACUGCUUAGCUAGGAUCUGCAGGGAGCUCUGCUCUCUUGCGGUCGCACUAGUGUGGAAUUCUCGGGUGUCAAGG
# B3: ENSMUSG00000042529.125|Kcnj12|220:224 (ssRNA)
# RNA: GGGAGUUCUACAGUCCGACGAUCGCUUCGAUAUCCGCAUGCUAGUGGGGCCCACUAGGGUGAAUCUGGCUUGCUCUUCUGUUUGAUGUUGUUGUACCUCAGCUGCCUCAGGGCUGGGUUUAGACACCCCUUCCCCCACCCCCACUCCGUACUCCCUGUUGUGCUUCCCUUCCUAUUUAGUCCCAGGUCUCCACCCCUUGCAGCGAGGGGGCAUAGGAAACACCAGAGUGGGUGCUUCUUAGAAAAGGACACUCAGGAAAUUACAUACGGGUCUGGGUCCCACAUCCCCAGGAAGUGGGUCAGCCUCUUGCGGUCGCACUAGUGUGGAAUUCUCGGGUGUCAAGG
# B4: ENSMUSG00000031028.204|Tub|197:201;203:208 (ssRNA)
# RNA: GGGAGUUCUACAGUCCGACGAUCGCUUCGAUAUCCGCAUGCUACUCUUCCCAGUUCCAGAGAUGAAACCCCUCCGAGUUAAUGUAUAAGGUUGGAAACCUUUCAGUAGGGAAUCAGGCAGUUCCCUGUUGAAAGUUGUCUGAGUUUUUGCACACCAUUCUGAUCUGAUGUGGCCUGUGCCUGGCUCCUCUAUGAGGACUUCGAGCUGUGCACAGACCUUAGCAGGACCACUGCACACUUACACACACACACACAGGCAGCCCAAGGGUUCUGGGGCUGGGCUUGGACACGCCCUCCAUUGGGACUCUUGCGGUCGCACUAGUGUGGAAUUCUCGGGUGUCAAGG
# B5: ENSMUSG00000032194.8|Kank2 (ssRNA)
# RNA: GGGAGUUCUACAGUCCGACGAUCGCUUCGAUAUCCGCAUGCUAGCCGAGGAGUGAAUACAGGGAGGAGCCAGUGAGUCCCCCAGGACCCACCAGCCACAAGCCACGCAUCAAACCGUCCCUCCUCCAUCCCUCUGUCCCAUUCUGCCUCGGCAUUCCUCAGCCCCUGAACUUCCCUGAGGGAGCCCUGACAUCUACCAGGCUCAAGCUCCUGGAAGCCUUUCCCAGCACCCUGGGUUCAAAGCCAGAAAGCCAAGCUACAUUCUCCUCCCAGUUGGCACCAGUUGACAACGCCUUGGGUGUGGCUCUUGCGGUCGCACUAGUGUGGAAUUCUCGGGUGUCAAGG
# B6: ENSMUSG00000031028.492|Tub|69:75;106:112 (ssRNA)
# RNA: GGGAGUUCUACAGUCCGACGAUCGCUUCGAUAUCCGCAUGCUAUUUAAAUGAACAUGGGGUGGUGAUGGUGCCUUAACAAUCUUGACACUAAGGUGAAGCAAGCAAGUAAGCACACACCCUCUGGGAAGACAGGAGUCGGAAGCCAAGCACACACGCAACAGUCUGGAAGAGAGCUUUUGGUAAUCAUACCGUCUUCAGUGACAAGGCAACAAUGCUGUAAAGUGGGUUUGUUUGGUUUUGUUUUUUCUUUCUCUUUUAUGGAAAUGGCAGGUCUAUUUGCCUCAAACGUUAUGUAGAAGUAGCUCUUGCGGUCGCACUAGUGUGGAAUUCUCGGGUGUCAAGG
# B7: ENSMUSG00000061578.750|Ksr2 (ssRNA)
# RNA: GGGAGUUCUACAGUCCGACGAUCGCUUCGAUAUCCGCAUGCUACAAGUUUGAGUCUCCAUAUGGGCCCUUCCUGUCCUCAUGCCCUGCCUGUCUUCAUUCCACCCAUCCACCCUCCUAAGGAUUGGUCUUGUUCCGAGAGUGAUCCUGGUAACGCCAAGCCUCCCUCUGCCCCUGUGUUGGCUUCUGUGACGGACUACCACACACCAAGAGGUUUUUCACAGUGAAGAUGUAUGCUCUCACCAUCCUACAGAUGCAAAGACCAAACACAAAGUGUCUGCAUGACCUUCCCCCUCUGGAAUUUGCUCUUGCGGUCGCACUAGUGUGGAAUUCUCGGGUGUCAAGG
# B8: ENSMUSG00000028439.173|Fam219a (ssRNA)
# RNA: GGGAGUUCUACAGUCCGACGAUCGCUUCGAUAUCCGCAUGCUAAUGGUAUGGUAUGGUAUGGUAUGGUAUGCACAUGUGUGUGCAUGUGUGUGUGCCUGUGUGUGUGCGUGUGCGUGUGUGUAUGUGUGUGCGUGUGUGUGUGUGUGUGUUGUACCCGAGUGUGUGUUGAGCCUAUCUGUCCAGGGAACCAGAUUGGUGUCCGAGAUGAGGAAAUGGCUGUGGCCUGGGAAAUCAGUGAGAGGCCGCUUGGGAAUGAGAAUGCAGUGGACUGAAAGCACAGCCUGGCCAUCUGGAACCUGGGUCUCUUGCGGUCGCACUAGUGUGGAAUUCUCGGGUGUCAAGG
# B9: ENSMUSG00000028439.172|Fam219a (ssRNA)
# RNA: GGGAGUUCUACAGUCCGACGAUCGCUUCGAUAUCCGCAUGCUAUAUGGUAUGGUAUGGUAUGGUAUGGUAUGGUAUGCACAUGUGUGUGCAUGUGUGUGUGCCUGUGUGUGUGCGUGUGCGUGUGUGUAUGUGUGUGCGUGUGUGUGUGUGUGUGUUGUACCCGAGUGUGUGUUGAGCCUAUCUGUCCAGGGAACCAGAUUGGUGUCCGAGAUGAGGAAAUGGCUGUGGCCUGGGAAAUCAGUGAGAGGCCGCUUGGGAAUGAGAAUGCAGUGGACUGAAAGCACAGCCUGGCCAUCUGGAACCUCUUGCGGUCGCACUAGUGUGGAAUUCUCGGGUGUCAAGG
# B10: ENSMUSG00000028439.175|Fam219a (ssRNA)
# RNA: GGGAGUUCUACAGUCCGACGAUCGCUUCGAUAUCCGCAUGCUAGGUAUGGUAUGGUAUGCACAUGUGUGUGCAUGUGUGUGUGCCUGUGUGUGUGCGUGUGCGUGUGUGUAUGUGUGUGCGUGUGUGUGUGUGUGUGUUGUACCCGAGUGUGUGUUGAGCCUAUCUGUCCAGGGAACCAGAUUGGUGUCCGAGAUGAGGAAAUGGCUGUGGCCUGGGAAAUCAGUGAGAGGCCGCUUGGGAAUGAGAAUGCAGUGGACUGAAAGCACAGCCUGGCCAUCUGGAACCUGGGUUCUGGUCCCAGCCUCUUGCGGUCGCACUAGUGUGGAAUUCUCGGGUGUCAAGG
# B11: ENSMUSG00000028439.170|Fam219a (ssRNA)
# RNA: GGGAGUUCUACAGUCCGACGAUCGCUUCGAUAUCCGCAUGCUAUGUAUGAUAUGGUAUGGUAUGGUAUGGUAUGGUAUGGUAUGGUAUGCACAUGUGUGUGCAUGUGUGUGUGCCUGUGUGUGUGCGUGUGCGUGUGUGUAUGUGUGUGCGUGUGUGUGUGUGUGUGUUGUACCCGAGUGUGUGUUGAGCCUAUCUGUCCAGGGAACCAGAUUGGUGUCCGAGAUGAGGAAAUGGCUGUGGCCUGGGAAAUCAGUGAGAGGCCGCUUGGGAAUGAGAAUGCAGUGGACUGAAAGCACAGCCUGCUCUUGCGGUCGCACUAGUGUGGAAUUCUCGGGUGUCAAGG
# B12: ENSMUSG00000028439.176|Fam219a (ssRNA)
# RNA: GGGAGUUCUACAGUCCGACGAUCGCUUCGAUAUCCGCAUGCUAGUAUGGUAUGCACAUGUGUGUGCAUGUGUGUGUGCCUGUGUGUGUGCGUGUGCGUGUGUGUAUGUGUGUGCGUGUGUGUGUGUGUGUGUUGUACCCGAGUGUGUGUUGAGCCUAUCUGUCCAGGGAACCAGAUUGGUGUCCGAGAUGAGGAAAUGGCUGUGGCCUGGGAAAUCAGUGAGAGGCCGCUUGGGAAUGAGAAUGCAGUGGACUGAAAGCACAGCCUGGCCAUCUGGAACCUGGGUUCUGGUCCCAGCCUCGGCCUCUUGCGGUCGCACUAGUGUGGAAUUCUCGGGUGUCAAGG
# B13: ENSMUSG00000028439.174|Fam219a (ssRNA)
# RNA: GGGAGUUCUACAGUCCGACGAUCGCUUCGAUAUCCGCAUGCUAUGGUAUGGUAUGGUAUGGUAUGCACAUGUGUGUGCAUGUGUGUGUGCCUGUGUGUGUGCGUGUGCGUGUGUGUAUGUGUGUGCGUGUGUGUGUGUGUGUGUUGUACCCGAGUGUGUGUUGAGCCUAUCUGUCCAGGGAACCAGAUUGGUGUCCGAGAUGAGGAAAUGGCUGUGGCCUGGGAAAUCAGUGAGAGGCCGCUUGGGAAUGAGAAUGCAGUGGACUGAAAGCACAGCCUGGCCAUCUGGAACCUGGGUUCUGGUCUCUUGCGGUCGCACUAGUGUGGAAUUCUCGGGUGUCAAGG
# B14: ENSMUSG00000028439.174|Fam219a|3:22;27:34;37:46;49:58;60:64;66:82;84:101;111:118 (ssRNA)
# RNA: GGGAGUUCUACAGUCCGACGAUCGCUUCGAUAUCCGCAUGCUAUGCAUACCAUACCAUACCAUACCACAACACACACCAACACACACACCCACACACACACCCACACCCACACACAUACACACACCCACACACACACACACACAUGUACCCGACACACACAUGAGCCUAUCUGUCCAGGGAACCAGAUUGGUGUCCGAGAUGAGGAAAUGGCUGUGGCCUGGGAAAUCAGUGAGAGGCCGCUUGGGAAUGAGAAUGCAGUGGACUGAAAGCACAGCCUGGCCAUCUGGAACCUGGGUUCUGGUCUCUUGCGGUCGCACUAGUGUGGAAUUCUCGGGUGUCAAGG
# B15: ENSMUSG00000028439.171|Fam219a (ssRNA)
# RNA: GGGAGUUCUACAGUCCGACGAUCGCUUCGAUAUCCGCAUGCUAAUAUGGUAUGGUAUGGUAUGGUAUGGUAUGGUAUGGUAUGCACAUGUGUGUGCAUGUGUGUGUGCCUGUGUGUGUGCGUGUGCGUGUGUGUAUGUGUGUGCGUGUGUGUGUGUGUGUGUUGUACCCGAGUGUGUGUUGAGCCUAUCUGUCCAGGGAACCAGAUUGGUGUCCGAGAUGAGGAAAUGGCUGUGGCCUGGGAAAUCAGUGAGAGGCCGCUUGGGAAUGAGAAUGCAGUGGACUGAAAGCACAGCCUGGCCAUCCUCUUGCGGUCGCACUAGUGUGGAAUUCUCGGGUGUCAAGG
# Target: TDP-43 (Homo sapiens, UniProt Q13148 1-414)
# Sequence (Q13148 whole entry): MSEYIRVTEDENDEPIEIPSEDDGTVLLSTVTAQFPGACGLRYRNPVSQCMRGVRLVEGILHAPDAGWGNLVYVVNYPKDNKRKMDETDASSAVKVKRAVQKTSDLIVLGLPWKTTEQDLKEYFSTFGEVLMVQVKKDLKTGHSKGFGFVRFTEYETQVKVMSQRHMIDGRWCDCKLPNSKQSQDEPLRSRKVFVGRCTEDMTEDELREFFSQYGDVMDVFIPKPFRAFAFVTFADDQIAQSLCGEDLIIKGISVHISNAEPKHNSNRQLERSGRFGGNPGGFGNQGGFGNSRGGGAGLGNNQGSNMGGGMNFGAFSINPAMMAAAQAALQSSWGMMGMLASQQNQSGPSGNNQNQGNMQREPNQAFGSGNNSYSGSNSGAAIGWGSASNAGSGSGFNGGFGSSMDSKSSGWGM
# Assay: RNA Bind-n-Seq with designed 260-mer pool; 25 mM Tris-HCl, 150 mM KCl, 3 mM MgCl2, BSA (printed 500 mg/mL), 20 units/mL SUPERase IN; pH not stated; 500 nM RNA pool, 1 h, 4 C; TDP-43 5, 50, 500 nM; high values mean tight binding
# Settings: protein: recombinant; tags: SBP (GST cleaved off with PreScission; pGEX-GST-SBP)
# How it was run: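 Recombinant SBP-tagged TDP-43 at 5, 50 or 500 nM was captured on streptavidin beads, then incubated 1 h at 4 °C with 500 nM of an in vitro-transcribed 260-nt 3′ UTR oligo pool in 25 mM Tris-HCl, 150 mM KCl, 3 mM MgCl2, BSA and SUPERase IN. Bound RNA was washed, eluted with biotin, reverse transcribed, PCR-amplified and sequenced. Binding is R, each oligo's mapped-read-normalized abundance in the bound sample divided by its abundance in input. Duplicates used two independent protein batches.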
row,Binder,binding signal
1,B1,0.524 R (bound/input frequency ratio)
2,B2,0.806 R (bound/input frequency ratio)
3,B3,0.802 R (bound/input frequency ratio)
4,B4,1.16 R (bound/input frequency ratio)
5,B5,1.4 R (bound/input frequency ratio)
6,B6,0.828 R (bound/input frequency ratio)
7,B7,0.725 R (bound/input frequency ratio)
8,B8,6.03 R (bound/input frequency ratio)
9,B9,6.41 R (bound/input frequency ratio)
10,B10,7.42 R (bound/input frequency ratio)
11,B11,6.06 R (bound/input frequency ratio)
12,B12,5.69 R (bound/input frequency ratio)
13,B13,7.57 R (bound/input frequency ratio)
14,B14,1.59 R (bound/input frequency ratio)
15,B15,8.2 R (bound/input frequency ratio)

# From article PMC12864922, “TDP-43 directly inhibits mRNA accumulation in neurites through modulation of mRNA stability”
